# Test results as given in PubChem BioAssay (NCI).
# This is part of a sample that, as a whole, favours compounds with a hit. Of some 79,000 tested, about 15% had one in any assay. A number with no mark means an inactive call. The source made the active and inactive calls. Cut-off read from the data, not from the text of the source: active = growth inhibition above about 70%; inactive = the rest.
# How the values were obtained:
# [1] = NCI Yeast Anticancer Drug Screen. Data for the rad50 strain (AID 155);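 note: 0% = growth of vehicle-only cultures of the same strain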; settings: S. cerevisiae rad50 strain growth inhibition; at 50.0 µM; hits give high values
# In short: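 Compounds were tested on a yeast strain with an engineered DNA damage repair alteration; the reported value is growth inhibition normalised to vehicle treatment.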
# [2] = NCI Yeast Anticancer Drug Screen. Data for the mec2-1 strain (AID 157); settings: S. cerevisiae mec2-1 strain, at 50.0 µM, hits give high values
# In short: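 Using mec2-1 yeast: add compound, measure growth, express inhibition versus vehicle-treated cultures.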
# [3] = NCI Yeast Anticancer Drug Screen. Data for the sgs1 mgt1 strain (AID 161);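 note: 0% = growth of cultures given vehicle only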; settings: S. cerevisiae sgs1 mgt1 strain, at 50.0 µM, hits give high values
# In short: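 This yeast growth screen uses a strain with defined DNA-repair lesions; compound-treated growth is compared with vehicle-treated growth.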
# [4] = NCI Yeast Anticancer Drug Screen. Data for the cln2 rad14 strain (AID 165);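 note: 0% = growth equal to vehicle treated cultures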; settings: S. cerevisiae cln2 rad14 strain, at 50.0 µM, hits give high values
# In short: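 Yeast strain cln2 rad14, bearing defects in cell cycle control and DNA repair, serves as the test system; values reflect growth inhibition compared with vehicle.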
# [5] = NCI Yeast Anticancer Drug Screen. Data for the bub3 strain (AID 167); settings: S. cerevisiae bub3 mutant strain, at 50.0 µM, hits give high values
# In short: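 Growth of a checkpoint-deficient yeast mutant is measured after compound exposure. Values represent inhibition relative to vehicle.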
# [6] = NCI Yeast Anticancer Drug Screen. Data for the mlh1 rad18 strain (AID 175); settings: S. cerevisiae mlh1 rad18 strain growth inhibition; at 50.0 µM; hits give high values
# In short: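 Steps: expose repair-defective yeast to compound; measure growth; express inhibition against vehicle-treated controls.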
Compound,growth inhibition [1],growth inhibition [2],growth inhibition [3] [%],growth inhibition [4],growth inhibition [5],growth inhibition [6]
CC1C2(C)OC(=N)C(C#N)(C(c3cccc([N+](=O)[O-])c3)O2)C1(C#N)C#N (stereo not drawn),8.15%,1.55%,-13.6,0.15%,-10.4%,-9.1%
Cc1ccc(OCC2OC(n3cnc4c(Cl)nc(Cl)nc43)CC2Oc2ccc(C)cc2)cc1 (stereo not drawn),-20.4%,-21.6%,23.1,7.45%,27.4%,-33.5%
Cn1cnc2c(=O)[nH]c(=O)[nH]c21,25.9%,-10.9%,-43.4,,-34.8%,10.2%
Cc1ccc(F)cc1NC(=O)O/N=C(\Cl)C(C)C,-17.9%,-31.9%,,3.85%,4.85%,55.6%
O=C(/C=C(\[O-])c1ccccc1)CCCCCCC(=O)/C=C(\[O-])c1ccccc1.O=C(/C=C(\[O-])c1ccccc1)CCCCCCC(=O)/C=C(\[O-])c1ccccc1.O=C(/C=C(\[O-])c1ccccc1)CCCCCCC(=O)/C=C(\[O-])c1ccccc1.[Y+3].[Y+3],7.3%,-3.7%,8.75,,15.4%,
CC1CC2(OC2C)C(=O)OC2CCN(C)C/C=C(/COC(=O)C1(C)O)C2=O (stereo not drawn),2.3%,7.05%,,4.85%,-10.8%,-52%
Cc1nnc(SCC2=C(C(=O)O)N3C(=O)C(NC(=O)Cn4cnnn4)C3SC2)s1 (stereo not drawn),41.8%,3.45%,15.6,,-1.9%,13.3%
CC(C)=CCc1cc(C2COc3cc4c(c(O)c3C2=O)C=CC(C)(C)O4)c(O)cc1O (stereo not drawn),91.3% (active),93% (active),,90.9% (active),91.6% (active),
COC(=O)c1ccc(NC(=O)O/N=C(\Cl)C(C)C)cc1,-21.6%,-20.7%,,8.85%,34.1%,
C=C(C)C1CC2(C)C(C)CC(OC(=O)/C(C)=C\C)CC2C(OC(=O)/C(C)=C\C)C1O (stereo not drawn),31.2%,-9.65%,,-9.6%,-1%,-12.9%
O=C(/C=C(\[O-])c1ccccc1)CCCCCCC(=O)/C=C(\[O-])c1ccccc1.O=C(/C=C(\[O-])c1ccccc1)CCCCCCC(=O)/C=C(\[O-])c1ccccc1.O=C(/C=C(\[O-])c1ccccc1)CCCCCCC(=O)/C=C(\[O-])c1ccccc1.[La+3].[La+3],-2.3%,-8.75%,5.5,,12.3%,-10.1%
C[C@@H]1CC[C@H]2C(C)(C)[C@H]3C[C@@]12CC[C@@]3(C)O,21.9%,-16.9%,12.8,14.1%,11.8%,-18.6%
C/C(=C\COc1cc(O)c2c(c1)C(=O)c1cc(C)cc(O)c1C2=O)CCC1OC1(C)C (stereo not drawn),16.7%,-22.9%,,-0.65%,-12.4%,-53.7%
C=C1CCN(c2ccccc2)C1=O,5.3%,-2.6%,-5.15,,-5.05%,-4.55%
O=C(/C=C(\[O-])c1ccccc1)CCCCCCC(=O)/C=C(\[O-])c1ccccc1.O=C(/C=C(\[O-])c1ccccc1)CCCCCCC(=O)/C=C(\[O-])c1ccccc1.O=C(/C=C(\[O-])c1ccccc1)CCCCCCC(=O)/C=C(\[O-])c1ccccc1.[Nd+3].[Nd+3],26.4%,22.5%,30.1,,31.2%,22.1%
COC(=O)C(=O)C(C(=O)C(=O)Nc1ccccc1C(C)=O)c1nc2ccc(C(=O)c3ccccc3)cc2[nH]c1=O (stereo not drawn),25.9%,-6.6%,,28.6%,5.25%,24.5%
COc1c2c(c3c(c1OC)c(=O)c1ccccc1n3C)OCO2,6.25%,10.8%,16.8,8.5%,8.8%,13.2%
O=C(/C=C/c1ccccc1)Nc1ccccc1,12.9%,-21%,6.35,,7.05%,35.6%
COC(=O)c1nc(Br)cnc1N,8.05%,-8.4%,2.1,,4%,-0.45%
CSc1nc(Br)nc2ncn(C3CC(Oc4ccc(C)cc4)C(COc4ccc(C)cc4)O3)c12 (stereo not drawn),16.7%,1.7%,12.4,0.7%,-3.15%,-4.75%

Compound,growth inhibition [1],growth inhibition [2],growth inhibition [3] [%],growth inhibition [4],growth inhibition [5],growth inhibition [6]
CC1CC(=O)N(N(C)C)C2(C#N)C(=O)N=C(N)C12C#N (stereo not drawn),15.4%,22.6%,-16.1,2.75%,-4%,-4.75%
C=CCn1c2c(c3ccccc3c1=O)C(=O)c1ccccc1-2,43.9%,-6.5%,,30.9%,-8.5%,-49.9%
CC(=O)[C-](C(C)=O)c1ccccc1.CC(=O)[C-](C(C)=O)c1ccccc1.CC(=O)[C-](C(C)=O)c1ccccc1.[Cl-].[Zr+4],27.4%,28.8%,0.35,,14.8%,1.65%
CN1C2CCC1CC(OC(=O)C(O)c1ccccc1)C2 (stereo not drawn),9.3%,-3.75%,-27.9,,-35.8%,7.45%
Cc1ccc(NC2=N/C(=C/c3ccccc3)C(Cl)=N2)cc1,-10.1%,-30.6%,,10.9%,14.3%,-51%
N#Cc1nc(-c2cccc(-c3nc(C#N)c(N)o3)n2)oc1N,2.7%,13.7%,-18.1,7.9%,-11.8%,-58.6%
CC(=O)[CH-]C(=O)c1ccccc1.CC(=O)[CH-]C(=O)c1ccccc1.O=S(=O)([O-])c1cc([O-])c2c([O-])cc(S(=O)(=O)[O-])cc2c1.[Na+].[Zr+4],21.3%,-7.6%,25.6,,37.9%,10.8%
COC(=O)C1=CO[C@@H](OC2OC(CO)C(O)C(O)C2O)[C@H]2[C@@H](C)[C@@H](O)[C@@H](O)[C@@H]12 (stereo partly drawn),-5.15%,-10.1%,,2.4%,-5.9%,-57.7%
CC(=O)C(C(C)=O)c1ccccc1,-5.15%,2.7%,3.05,,4.05%,-5.75%
c1ccc(-c2cccc3ccccc23)cc1,32.6%,6.7%,2.65,,-11.2%,16.4%
CCCCCCCCCC(=O)CC(=O)c1c(O)cc(O)cc1O,87.8% (active),91.3% (active),,22.4%,31.8%,91.7% (active)
O=c1c2ccccc2nc(-c2ccccc2)n1/N=C/c1ccccc1[N+](=O)[O-],18.2%,1%,,8.35%,18.4%,-56.2%
Cc1ccc2c(sc(-c3ccc4c(c3)sc(-c3ccc5c(c3)sc(-c3ccc(N(C)C)cc3)[n+]5C)[n+]4C)[n+]2C)c1S(=O)(=O)O (tested in a mixture with another compound),27.7%,22.3%,,40.1%,35%,
COc1cc2oc3c(c(=O)c2c(O)c1/C=C/C(C)C)CCC(C)(C)Oc1cc(O)ccc1-3,22.6%,11.1%,,47.3%,39.5%,-26.4%
COc1ccc(C)cc1NC(=S)C#N,12.6%,-1.2%,-0.15,-18.6%,1.3%,-44.9%
COc1ccc(N=C(C)C(C)=Nc2ccc(OC)cc2)cc1,-3%,3%,,14.1%,11.6%,
Cc1ccc(/C=N/Nc2nc3ccccc3s2)s1,-24.5%,-4%,,0.7%,-12.1%,
Clc1ccc(C2C3COc4ccccc4C3=NN2c2ccccc2)cc1 (stereo not drawn),-26.1%,-29.9%,,0.5%,-29.5%,-13.3%
CC(C)O/N=C/c1cc(NC(=S)OC(C)C)ccc1Cl,2.35%,-8.75%,,-4.8%,-10.9%,-57.5%
COc1ccc2c(=O)c(-c3cc4c(cc3OC)OCO4)coc2c1,-26.5%,-30.9%,-11.3,-3.1%,-33.5%,-56.4%
